Reference: PubChem BioAssay
A number with no mark means an inactive call. No rule for the calls is given here.

These molecules were tested against Pantothenate synthetase (Mycobacterium tuberculosis (strain ATCC 25618 / H37Rv)) (UniProt P9WIL5) (assay: Coupled enzyme confirmation of inhibitors against recombinant Mtb PanC (AID 375;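 also: 0% = full reaction with vehicle and 100% = no enzyme background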)). Conditions: coupled enzyme assay; at 10 µM, active compounds read high.
Pantothenate synthetase (Mycobacterium tuberculosis (strain ATCC 25618 / H37Rv)), sequence (P9WIL5 whole entry, looked up): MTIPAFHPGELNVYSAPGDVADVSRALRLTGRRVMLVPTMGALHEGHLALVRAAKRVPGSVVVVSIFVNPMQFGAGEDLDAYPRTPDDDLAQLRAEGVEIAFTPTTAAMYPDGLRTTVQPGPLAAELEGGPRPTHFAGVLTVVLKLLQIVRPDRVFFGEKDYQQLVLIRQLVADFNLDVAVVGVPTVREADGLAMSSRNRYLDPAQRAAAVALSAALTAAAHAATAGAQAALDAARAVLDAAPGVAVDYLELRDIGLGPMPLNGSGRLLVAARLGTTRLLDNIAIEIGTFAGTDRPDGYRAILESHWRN

SMILES | inhibition
CC(C)CCNC(=O)NC(=O)CSc1nnc(-c2ccccc2F)n1N | 0%
COc1cccc(NC(=O)N2CCCC2C(=O)Nc2ccc3c(c2)OCO3)c1 (centres undefined) | 4%
Cc1nn(C)c(C)c1S(=O)(=O)N1CCCC(C(=O)N2CCN(c3ccc(Cl)cc3)CC2)C1 (centres undefined) | 0%
Cc1c(NS(=O)(=O)c2ccc3c(c2)c(=O)n(C)c(=O)n3C)c(=O)n(-c2ccccc2)n1C | 14%
CC(=O)Nc1c2c(nn1-c1ccc(C)cc1C)CSC2 | 0%
CC1=C(C(=O)Nc2ccccc2C)C(c2ccc(C)o2)N2C(=O)CSC2=N1 (centres undefined) | 0%
COc1cc(NC(=O)Nc2cccc(C(C)=O)c2)cc(OC)c1OC | 0%
O=C(CCCn1c(=O)c2sccc2n(Cc2ccc(F)cc2)c1=O)NCc1ccco1 | 1%
CCN(CC)S(=O)(=O)c1cccc(-c2nnc(SCC(N)=O)n2CCc2ccccc2)c1 | 0%
Cn1c(SC/C=C/c2ccccc2)nnc1-c1cnccn1 | 1%
CCN(CC)C(=O)COC(=O)c1ccc(O)cc1 | 0%
CCC(C)(C(=O)NC1CCCCC1)N(Cc1ccco1)C(=O)c1ccc2c(c1)OCO2 (centres undefined) | 0%
O=C(CN1CCN(c2ccccn2)CC1)N1c2ccccc2CCc2ccccc21 | 0%
OC(CCN1CCCCC1)(c1ccccc1)C1CCCCC1 (centres undefined) | 0%
Cc1c(C(=O)OCC(C)(C)CN(C)C)oc2ccccc12 | 1%
COc1ccc(C(=O)N(Cc2ccco2)C(C(=O)NC2CCCC2)c2ccc(O)cc2)cc1OC (centres undefined) | 0%
CCOc1ccc(S(=O)(=O)N2CCN(C(=O)c3cccn3C)CC2)cc1 | 0%
COc1ccc(OCC(=O)N2CCN(C(=O)Cc3ccccc3)CC2)cc1 | 0%
Cc1ccccc1Cn1nc(C)c(NC(=O)c2noc3c2CCCC3)c1C | 5%
CC(=O)Nc1cccc(NC(=O)C2CCCN2C(=O)Nc2ccc(C)cc2)c1 (centres undefined) | 0%
CCOc1ccc(NC(=O)c2ccc3c(c2)N(Cc2ccc(F)cc2)C(=O)CS3=O)cc1 (centres undefined) | 10%
Cc1nnc(N(C)C(=O)Cc2ccc3c(c2)OCO3)s1 | 0%
CCOC(=O)c1cc2sc(C)cc2n1CC(=O)NCc1ccc(F)cc1 | 2%
Cc1ccc(CNC(=O)C2CCN(S(=O)(=O)c3c(C)noc3C)CC2)cc1 | 3%
